# Measurements from PubChem BioAssay (NCATS).
# “And” between values parts separate entries of the source, which are not always exact repeats. Equal values may be shown once. Inconclusive results are not listed. Entries that show only a call come without a potency. More than one record can exist for a structure, and the calls need not agree. The source made the active and inactive calls. Calls come from the whole dose curve; as a rule, active = well fitted curve in the direction sought with a large enough effect; inconclusive = small, poorly fitted or top-dose-only effect, or another doubt; inactive = no such curve, though single readings can be large; an effect the other way counts as inactive or inconclusive.
# How the values were obtained:
# HEK293 = assay: Cytotoxic Profiling of Annotated Libraries Using Quantitative High-Throughput Screening (AID 1296008); conditions: Five cell lines viability, CellTiter-Glo ATP luminescence, 48-72 h; max response: stronger effect = lower value; note: nearly all actives have a fitted effect of over 60% in size
# How it was run: (§1)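 Cytotoxicity was measured as CellTiter-Glo ATP luminescence, read after 10 min at room temperature. Compound treatment of the cells lasted 48 or 72 hr at 37 degrees Celsius in a qHTS format.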
# HaCat [1] = assay: as above; conditions: Five cell lines viability, CellTiter-Glo ATP luminescence, 48-72 h; max response: stronger effect = lower value
# How it was run: as §1
# KB-3-1 = assay: as above; conditions: Five cell lines viability, CellTiter-Glo ATP luminescence, 48-72 h; max response: stronger effect = lower value
# How it was run: as §1
# NIH3T3 [2] = assay: as above; conditions: Five cell lines viability, CellTiter-Glo ATP luminescence, 48-72 h; max response: stronger effect = lower value
# How it was run: as §1
# HACAT [3] = assay: qHTS assay to identify novel small-molecules to repurpose for Merkel cell carcinoma treatment (AID 1296009); conditions: MCC and control cell lines, CellTiter-Glo viability, 72 h; at 44.8 µM (top of the series) unless noted; note: nearly all actives have a fitted effect of over 60% in size
# How it was run: (§2)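 Cell viability, measured as CellTiter-Glo luminescence, was normalized between DMSO and no-cell wells. The cells had been exposed to 8- or 11-point compound dilutions for 72 hr at 37 degree celsius.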
# MCC-13 = assay: as above; conditions: MCC and control cell lines, CellTiter-Glo viability, 72 h; series mostly up to 46 µM
# How it was run: as §2
# MCC-26 = assay: as above; conditions: MCC and control cell lines, CellTiter-Glo viability, 72 h; series mostly up to 46 µM
# How it was run: as §2
# MKL-1 = assay: as above; conditions: MCC and control cell lines, CellTiter-Glo viability, 72 h; series mostly up to 46 µM
# How it was run: as §2
# MKL-2 = assay: as above; conditions: MCC and control cell lines, CellTiter-Glo viability, 72 h; series mostly up to 46 µM
# How it was run: as §2
# C33A = assay: Primary qHTS to identify gynecologic anti-cancer compounds using libraries of approved drugs and bioactive compounds (AID 1345084); conditions: Gynecologic cancer cell panel viability, ATPlite luminescence, 48 h; series mostly up to 57.5 µM; note: nearly all actives have a fitted effect of over 55% in size
# How it was run: (§3)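 Five-concentration response, 48 h; readout is ATP-driven luciferase luminescence.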
# CAOV3 = assay: as above; conditions: Gynecologic cancer cell panel viability, ATPlite luminescence, 48 h; series mostly up to 57.5 µM
# How it was run: as §3
# CASKI = assay: as above; conditions: Gynecologic cancer cell panel viability, ATPlite luminescence, 48 h; series mostly up to 57.5 µM
# How it was run: as §3
# Es-2 = assay: as above; conditions: Gynecologic cancer cell panel viability, ATPlite luminescence, 48 h; series mostly up to 57.5 µM
# How it was run: as §3
# HeLa = assay: as above; conditions: Gynecologic cancer cell panel viability, ATPlite luminescence, 48 h; series mostly up to 57.5 µM
# How it was run: as §3
# Hek293T [4] = assay: as above; conditions: Gynecologic cancer cell panel viability, ATPlite luminescence, 48 h, control line for the selectivity index; series mostly up to 57.5 µM
# How it was run: as §3
# JEG-3 = assay: as above; conditions: Gynecologic cancer cell panel viability, ATPlite luminescence, 48 h; series mostly up to 57.5 µM
# How it was run: as §3
# UISO = assay: qHTS assay to identify novel small-molecules to repurpose for Merkel cell carcinoma treatment (AID 1296009); conditions: MCC and control cell lines, CellTiter-Glo viability, 72 h; series mostly up to 46 µM; note: nearly all actives have a fitted effect of over 60% in size
# How it was run: as §2
# WaGa = assay: as above; conditions: MCC and control cell lines, CellTiter-Glo viability, 72 h; series mostly up to 46 µM
# How it was run: as §2
# HEK293T [5] = assay: as above; conditions: MCC and control cell lines, CellTiter-Glo viability, 72 h; at 44.8 µM (top of the series)
# How it was run: as §2
# NIH3T3 [6] = assay: as above; conditions: MCC and control cell lines, CellTiter-Glo viability, 72 h; at 44.8 µM (top of the series) unless noted
# How it was run: as §2
# Potency is the fitted concentration of half-maximal effect.
smiles,measurement,setting,value
CC1(C)CNc2cc(NC(=O)c3cccnc3NCc3ccncc3)ccc21,Potency,HEK293,5.8 µM (active)
same,max response,HEK293,-29.2% (inactive)
same,outcome,HaCat [1],inactive
same,max response,KB-3-1,3.54% (inactive) and 4.82% (inactive)
same,Potency,NIH3T3 [2],10.3 µM (active)
same,max response,NIH3T3 [2],-1.33% (inactive)
same,outcome,HACAT [3],inactive
same,Potency,MCC-13,inactive
same,Potency,MCC-26,inactive
same,Potency,MKL-1,inactive
same,Potency,MKL-2,inactive
same,Potency,C33A,inactive
same,Potency,CAOV3,inactive
same,Potency,CASKI,inactive
same,Potency,Es-2,inactive
same,Potency,HeLa,inactive
same,Potency,Hek293T [4],inactive
same,Potency,JEG-3,inactive
CN(C(=O)c1ccc(F)cc1C(F)(F)F)C1CCN(c2nnc(-c3ccnn3C)c3ccccc23)CC1,max response,HEK293,-60.8% (inactive)
same,max response,HaCat [1],-6.53% (inactive)
same,outcome,HaCat [1],inactive
same,max response,KB-3-1,-19.8% (inactive)
same,max response,NIH3T3 [2],-30.1% (inactive) and 3.56% (inactive)
same,outcome,HACAT [3],inactive
same,Potency,MCC-13,inactive
same,Potency,MCC-26,inactive
same,Potency,MKL-1,inactive
same,Potency,MKL-2,inactive
same,Potency,UISO,inactive
same,Potency,WaGa,inactive
same,Potency,C33A,inactive
same,Potency,CAOV3,inactive
same,Potency,CASKI,inactive
same,Potency,Es-2,inactive
same,Potency,HeLa,inactive
same,Potency,Hek293T [4],inactive
same,Potency,JEG-3,inactive
O=C(O)CCc1ccc(NCc2cccc(Oc3ccccc3)c2)cc1,outcome,HEK293,inactive
same,max response,HaCat [1],-7.54% (inactive)
same,outcome,HaCat [1],inactive
same,max response,KB-3-1,-3.52% (inactive) and 6.14% (inactive)
same,outcome,NIH3T3 [2],inactive
same,outcome,HACAT [3],inactive
same,outcome,HEK293T [5],inactive
same,Potency,MCC-26,inactive
same,"activity change, negative = cytotoxicity",MKL-1,-1.7% [at 0.00266 µM] (inactive)
same,Potency,C33A,inactive
same,Potency,CASKI,inactive
same,Potency,JEG-3,inactive
O=C1CCC(N2C(=O)c3ccccc3C2=O)C(=O)N1 (stereo unspecified),max response,HEK293,-7.21% (inactive)
same,outcome,HEK293,inactive
same,max response,HaCat [1],2.55% (inactive)
same,outcome,HaCat [1],inactive
same,max response,KB-3-1,0.83% (inactive) and 2.13% (inactive)
same,max response,NIH3T3 [2],-0.804% (inactive)
same,outcome,NIH3T3 [2],inactive
same,outcome,HACAT [3],inactive
same,outcome,HEK293T [5],inactive
same,Potency,MCC-13,inactive
same,Potency,MCC-26,inactive
same,Potency,MKL-1,inactive
same,Potency,MKL-2,inactive
same,outcome,NIH3T3 [6],inactive
same,Potency,UISO,inactive
same,Potency,WaGa,inactive
same,Potency,C33A,inactive
same,Potency,CAOV3,inactive
same,Potency,CASKI,inactive
same,Potency,Es-2,inactive
same,Potency,HeLa,inactive
same,Potency,Hek293T [4],inactive
same,Potency,JEG-3,inactive
c1ccc([C@H]2CN3CCSC3=N2)cc1,max response,HEK293,-11.1% (inactive)
same,outcome,HEK293,inactive
same,max response,HaCat [1],1.22% (inactive)
same,outcome,HaCat [1],inactive
same,max response,KB-3-1,-2.88% (inactive) and 1.89% (inactive)
same,max response,NIH3T3 [2],1.43% (inactive) and 2.53% (inactive)
same,outcome,HACAT [3],inactive
same,outcome,HEK293T [5],inactive
same,Potency,MCC-13,inactive
same,Potency,MCC-26,inactive
same,Potency,MKL-1,inactive
same,Potency,MKL-2,inactive
same,Potency,UISO,inactive
same,Potency,WaGa,inactive
same,Potency,C33A,inactive
same,Potency,CAOV3,inactive
same,Potency,CASKI,inactive
same,Potency,Es-2,inactive
same,Potency,HeLa,inactive
same,Potency,Hek293T [4],inactive
same,Potency,JEG-3,inactive
N=c1nc(N2CCCCC2)cc(N)n1O,max response,HEK293,3.36% (inactive)
same,outcome,HEK293,inactive
same,outcome,HaCat [1],inactive
same,max response,NIH3T3 [2],3.13% (inactive)
same,outcome,NIH3T3 [2],inactive
same,outcome,HACAT [3],inactive
same,outcome,HEK293T [5],inactive
same,Potency,MCC-13,inactive
same,Potency,MKL-1,inactive
same,Potency,MKL-2,inactive
same,outcome,NIH3T3 [6],inactive
same,Potency,UISO,inactive
same,Potency,WaGa,inactive
same,Potency,C33A,inactive
same,Potency,CAOV3,inactive
same,Potency,Es-2,inactive
same,Potency,HeLa,inactive
same,Potency,Hek293T [4],inactive
same,Potency,JEG-3,inactive
NS(=O)(=O)c1cc2c(cc1Cl)NC=NS2(=O)=O,max response,HEK293,-4.01% (inactive) and 0.386% (inactive)
same,max response,HaCat [1],-11.6% (inactive)
same,outcome,HaCat [1],inactive
same,max response,KB-3-1,-5.96% (inactive)
same,outcome,KB-3-1,inactive
same,max response,NIH3T3 [2],3.94% (inactive)
same,outcome,NIH3T3 [2],inactive
same,outcome,HACAT [3],inactive
same,Potency,MCC-13,inactive
same,Potency,MCC-26,inactive
same,Potency,MKL-1,inactive
same,Potency,MKL-2,inactive
same,outcome,NIH3T3 [6],inactive
same,Potency,UISO,inactive
same,Potency,WaGa,inactive
same,Potency,C33A,inactive
same,Potency,CAOV3,inactive
same,Potency,CASKI,inactive
same,Potency,Es-2,inactive
same,Potency,HeLa,inactive
same,Potency,Hek293T [4],inactive
same,Potency,JEG-3,inactive
Cc1cn[nH]c1,Potency,HEK293,4.69 µM (active)
same,outcome,HEK293,inactive
same,max response,HaCat [1],-8.18% (inactive)
same,outcome,HaCat [1],inactive
same,max response,KB-3-1,12.8% (inactive)
same,outcome,KB-3-1,inactive
same,max response,NIH3T3 [2],3% (inactive)
same,outcome,HACAT [3],inactive
same,outcome,HEK293T [5],inactive
same,Potency,MCC-13,inactive
same,Potency,MCC-26,inactive
same,Potency,MKL-1,inactive and 5.9 µM (active)
same,Potency,MKL-2,inactive
same,Potency,UISO,inactive and 2.96 µM (active)
same,Potency,WaGa,inactive and 1.87 µM (active)
same,Potency,C33A,inactive
same,Potency,CAOV3,inactive
same,Potency,CASKI,inactive
same,Potency,Es-2,inactive
same,Potency,HeLa,inactive
same,Potency,Hek293T [4],inactive
same,Potency,JEG-3,inactive
CN1CCN(CCCN2c3ccccc3Sc3ccc(C(F)(F)F)cc32)CC1,Potency,HEK293,23.7 µM (active)
same,outcome,HEK293,inactive
same,max response,HaCat [1],-7.86% (inactive)
same,outcome,HaCat [1],inactive
same,max response,KB-3-1,-5.37% (inactive)
same,outcome,KB-3-1,inactive
same,max response,NIH3T3 [2],-0.173% (inactive)
same,outcome,HACAT [3],inactive
same,outcome,HEK293T [5],inactive
same,Potency,MCC-13,inactive
same,Potency,MCC-26,inactive
same,Potency,MKL-1,inactive
same,Potency,MKL-2,10.6 µM (active) and inactive
same,Potency,UISO,inactive
same,Potency,WaGa,inactive
same,Potency,C33A,inactive
same,Potency,HeLa,inactive
same,Potency,JEG-3,inactive
Cc1cnc(Nc2ccc(OCCN3CCCC3)cc2)nc1Nc1cccc(S(=O)(=O)NC(C)(C)C)c1,Potency,HEK293,5.17 µM (active)
same,max response,HEK293,0.504% (inactive)
same,Potency,HaCat [1],5.8 µM (active)
same,max response,HaCat [1],2.79% (inactive)
same,Potency,KB-3-1,6.51 µM (active)
same,max response,KB-3-1,5.89% (inactive)
same,outcome,NIH3T3 [2],inactive
same,Potency,MCC-13,inactive
same,Potency,MCC-26,inactive
same,Potency,MKL-1,inactive
same,outcome,NIH3T3 [6],inactive
same,Potency,UISO,inactive
same,Potency,WaGa,inactive
same,Potency,CAOV3,10 µM (active)
same,Potency,CASKI,14.1 µM (active)
same,Potency,HeLa,7.08 µM (active)
same,Potency,JEG-3,12.6 µM (active)
COc1ccc(CCN2CCN(CCCc3ccccc3)CC2)cc1OC,Potency,HEK293,6.51 µM (active)
same,max response,HEK293,-22.2% (inactive)
same,outcome,HaCat [1],inactive
same,max response,KB-3-1,0.435% (inactive) and -5.04% (inactive)
same,max response,NIH3T3 [2],1.46% (inactive)
same,outcome,NIH3T3 [2],inactive
same,outcome,HACAT [3],inactive
same,Potency,MCC-13,inactive
same,Potency,MKL-1,inactive
same,Potency,MKL-2,inactive
same,outcome,NIH3T3 [6],inactive
same,Potency,UISO,inactive
same,Potency,WaGa,inactive
same,Potency,C33A,inactive
same,Potency,CAOV3,inactive
same,Potency,CASKI,inactive
same,Potency,Es-2,inactive
same,Potency,HeLa,inactive
same,Potency,Hek293T [4],inactive
same,Potency,JEG-3,inactive
